Reference: PMC5540273 (PLoS ONE, 2017)
Several values for one entry are separate records, joined by “and”; a condition that tells them apart may be missing. Equal entries are not always repeated. Where two headings read alike, the source gives them in different places.

Legend:
ABL2 = conditions: concentration: 1 μM, replicates: in singlicate, n = 1
ACVR1B = conditions: concentration: 1 μM, replicates: in singlicate; n = 1
ACVR1 = conditions: concentration: 1 μM, replicates: in singlicate; n = 1
ACVR2A = conditions: concentration: 1 μM, replicates: in singlicate; n = 1
ACVR2B = conditions: concentration: 1 μM, replicates: in singlicate; n = 1
ACVRL1 = conditions: concentration: 1 μM, replicates: in singlicate; n = 1
ADCK3 = tested on: T1, ADCK3; conditions: concentration: 1 μM, replicates: in singlicate, n = 1
T1 construct: gene CABC1

ADCK4 = conditions: concentration: 1 μM, replicates: in singlicate, n = 1
AKT1 = conditions: concentration: 1 μM, replicates: in singlicate; n = 1
AKT2 = conditions: concentration: 1 μM, replicates: in singlicate, n = 1
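Note: KINOMEscan kinase panel screen.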

Row | SMILES | %Inh (ABL2) | %Inh (ACVR1B) | %Inh (ACVR1) | %Inh (ACVR2A) | %Inh (ACVR2B) | %Inh (ACVRL1) | %Inh (ADCK3) | %Inh (ADCK4) | %Inh (AKT1) | %Inh (AKT2) | %Inh (ABL2; 1 µM) | %Inh (ADCK3; 1 µM) | %Inh (ADCK4; 1 µM) | %Inh (AKT2; 1 µM)
1 | C[C@@H]1CCN(C(=O)CO)C[C@@H]1N(C)c1ncnc2[nH]ccc12 | 0% | 13% | 0% | 0% | 0% | 8% | 0% | 0% | 0% | 0% | – | – | – | –
2 | Clc1ccc(-c2cc(-c3c[nH]nc3-c3ccccn3)ccn2)cc1 [GW681251] | 15% | 44% | 12% | 33% | 52% | 0% | 13% | 4% | 27% | 0% | – | – | – | –
3 | Fc1cccc(COc2ccc(Nc3ncnc4sc(-c5ccc[nH]5)cc34)cc2Cl)c1 [GW707818] | 0% | 2% | 9% | 5% | 16% | 4% | 1% | 24% | 0% | 7% | – | – | – | –
4 | COC(=O)c1c(-c2ccccc2)c2cc(Cl)ccc2c(=O)n1Cc1ccc(S(C)(=O)=O)cc1 | 18% | 0% | 0% | 0% | 0% | 0% | 17% | 0% | 9% | 3% | – | – | – | –
5 | Cl.c1ccc(Cn2ncc3cc(Nc4ncnc5ccccc45)ccc32)cc1 [GW273749] | 0% | 0% | 5% | 0% | 0% | 0% | 7% | 22% | 0% | 13% | – | – | – | –
6 | c1ccc(-c2ccc3c(-c4ccnc(Nc5ccc6c(c5)OCCO6)n4)cnn3n2)cc1 [GW818941] | 12% | 0% | 24% | 32% | 11% | 13% | 0% | 9% | 0% | 10% | – | – | – | –
7 | COc1ccc(Nc2nccc(N3CCC(NC(=O)Nc4ccc5c(c4)OCO5)C3)n2)cc1 (stereo not shown) [GSK1379745] | 18% | 0% | 1% | 0% | 5% | 0% | 17% | 41% | 0% | 7% | – | – | – | –
8 | Cc1ccc(O)cc1Nc1cc(C(F)(F)F)nc2ccc(-c3ccncc3)cc12 [GW630823] | 14% | 0% | 11% | 0% | 0% | 0% | 10% | 0% | 5% | 1% | – | – | – | –
9 | COc1ccc(-c2nc3n(c2-c2ccncc2)CCC3)cc1 [SKF-104493] | – | 19% | 0% | 0% | 0% | 0% | – | – | 0% | – | 5% and 0% | 0% and 6% | 12% and 6% | 0% and 3%
10 | Oc1ccc2ncnc(Nc3ccc(OCc4ccccc4)cc3)c2c1 [GI262866] | 7% | 0% | 0% | 0% | 9% | 0% | 0% | 0% | 0% | 9% | – | – | – | –
11 | CCc1nc(-c2cccc(C)c2)c(-c2ccnc(NC(=O)c3ccccc3)c2)s1 | 27% | 12% | 0% | 0% | 0% | 0% | 17% | 20% | 0% | 13% | – | – | – | –
12 | FC(F)(F)c1ccc(-c2cc(-c3c[nH]nc3-c3ccccn3)ccn2)cc1 [GW599550] | 16% | 46% | 16% | 0% | 34% | 0% | 9% | 37% | 0% | 0% | – | – | – | –
13 | COc1ccc(NC(=O)Nc2ccc(C)c(-c3ccc(C(=O)Nc4ccncc4)cc3)c2)cc1 [GSK1398475] | 12% | 0% | 43% | 0% | 0% | 0% | 19% | 34% | 0% | 0% | – | – | – | –
14 | CS(=O)(=O)CCNCc1ccc(-c2ccc3ncnc(Nc4ccc(OCc5ccccc5)c(Cl)c4)c3c2)o1.Cl [GW574783] | 0% | 0% | 2% | 4% | 22% | 0% | 23% | 20% | 46% | 21% | – | – | – | –
15 | CN1c2ccc(-c3ccc(C(=O)NCCO)cc3)cc2-c2[nH]ncc2S1(=O)=O | 7% | 0% | 22% | 0% | 2% | 0% | 0% | 3% | 11% | 0% | – | – | – | –
16 | CCc1nc(-c2cccc(N(C)S(=O)(=O)c3ccccc3)c2)c(-c2ccnc(Nc3ccc(N4CCN(C(C)=O)CC4)nc3)n2)s1 [GSK1645895] | 23% | 0% | 0% | 0% | 0% | 0% | 16% | 19% | 0% | 0% | – | – | – | –
17 | C[C@H]1CC[C@@H](C(=O)Nc2ccccc2)CN1c1cc(-c2ccc3c(N)n[nH]c3c2)nc(N)n1 [GSK2283293] | 15% | 0% | 0% | 0% | 0% | 0% | 11% | 40% | 0% | 6% | – | – | – | –

Row | SMILES | %Inh (ABL2) | %Inh (ACVR1B) | %Inh (ACVR1) | %Inh (ACVR2A) | %Inh (ACVR2B) | %Inh (ACVRL1) | %Inh (ADCK3) | %Inh (ADCK4) | %Inh (AKT1) | %Inh (AKT2) | %Inh (ABL2; 1 µM) | %Inh (ADCK3; 1 µM) | %Inh (ADCK4; 1 µM) | %Inh (AKT2; 1 µM)
18 | O=C(CCO)NCCn1ccc2ncnc(Nc3ccc(Oc4cccc(C(F)(F)F)c4)c(Cl)c3)c21 | 0% | 0% | 0% | 0% | 0% | 0% | 3% | 0% | 0% | 0% | – | – | – | –
19 | CSc1ccc(NC2=C(c3ccccc3Cl)C(=O)NC2=O)cc1 [SB-342411] | 3% | 0% | 0% | 0% | 0% | 0% | 16% | 0% | 0% | 11% | – | – | – | –
20 | CC(C)(C)c1ccc(-n2cnc3c(N)ncnc32)cc1 [SKF-97263] | 7% | 0% | 10% | 7% | 0% | 0% | 23% | 0% | 0% | 12% | – | – | – | –
21 | O=C(c1ccc(-c2cc(-c3c[nH]nc3-c3ccccn3)ccn2)cc1)N1CCCC1 [GW792479] | 0% | 77% | 0% | 11% | 22% | 0% | 27% | 0% | 2% | 0% | – | – | – | –
22 | Fc1cccc(COc2ccc(Nc3ncnc4cc[nH]c34)cc2Cl)c1 | 10% | 12% | 19% | 0% | 3% | 16% | 1% | 17% | 0% | 0% | – | – | – | –
23 | Cc1cccc(-c2nc(Nc3ccc4[nH]nnc4c3)c3ccccc3n2)n1 [GW867587] | 0% | 0% | 0% | 0% | 0% | 0% | 0% | 8% | 5% | 0% | – | – | – | –
24 | CC(C)(C)OC(=O)NC1CCCN(c2cc(-c3ccc4c(N)n[nH]c4c3)nc(N)n2)C1 (stereo not shown) [GSK2286096] | 6% | 0% | 0% | 0% | 0% | 0% | 8% | 5% | 0% | 0% | – | – | – | –
25 | CCn1c(-c2ccncc2)nc2cnccc21 [SB-735216] | 0% | 14% | 40% | 0% | 4% | 0% | 15% | 6% | 0% | 0% | – | – | – | –
26 | CS(=O)(=O)CCNCc1nc(-c2ccc3ncnc(Nc4ccc(OCc5cccc(F)c5)c(Cl)c4)c3c2)cs1.Cl [GW583340] | 0% | 0% | 0% | 0% | 0% | 0% | 1% | 20% | 0% | 0% | – | – | – | –
27 | COc1ccc(Nc2nccc(N3CCC(NC(=O)c4cccc(NC(C)=O)c4)C3)n2)cc1 (stereo not shown) [GSK1379732] | 0% | 0% | 6% | 0% | 0% | 2% | 8% | 36% | 0% | 14% | – | – | – | –
28 | FC(F)(F)c1ccc(-c2nn3ncccc3c2-c2ccnc(Nc3cccc(C(F)(F)F)c3)n2)cc1 [GW828205] | 16% | 24% | 0% | 6% | 19% | 10% | 23% | 0% | 0% | 0% | – | – | – | –
29 | Cl.c1ccc(Cn2ccc3cc(Nc4ncnc5ccccc45)ccc32)cc1 [GW275568] | 0% | 0% | 10% | 2% | 16% | 0% | 24% | 4% | 3% | 12% | – | – | – | –
30 | COC(=O)c1cccc(NC(=O)NCCNc2ccnc(Nc3ccc(F)cc3)n2)c1 [GSK1379883] | 1% | 0% | 6% | 0% | 0% | 0% | 15% | 48% | 0% | 0% | – | – | – | –
31 | COc1ccc(-c2oc3ncnc(N)c3c2-c2ccc(OC)cc2)cc1 [SB-589132] | 20% | 0% | 21% | 0% | 0% | 12% | 12% | 55% | 0% | 0% | – | – | – | –
32 | CN1CCC(n2cnc(-c3ccc(F)cc3)c2-c2ccnc(NC3CCNCC3)n2)CC1 [SB-229482] | 0% | 0% | 0% | 0% | 0% | 7% | 9% | 5% | 0% | 0% | – | – | – | –
33 | COc1ccc(NC(=O)c2ccc(-c3cc(-c4nnc(C)o4)ccc3C)cc2)cc1 [GW595885] | 16% | 0% | 0% | 0% | 5% | 0% | 0% | 28% | 0% | 0% | – | – | – | –
34 | Cn1ccc2ncnc(Nc3ccc(Oc4cccc(Cl)c4)c(Cl)c3)c21 | 16% | 28% | 0% | 0% | 17% | 0% | 1% | 0% | 22% | 7% | – | – | – | –
